Where a structure was tested more than once in an assay, its records may differ in their call. Activity calls are given as the source filed them. Rule for the calls: active = hit-call score of the fitted dose curve at least 0.9, where 1 is the maximum; inactive = score below 0.9.

The source of these data is PubChem BioAssay (EPA / NIEHS).

A short description of assay [1]: APR_HepG2_CellCycleArrest_24hr: Apredica 24-hour HepG2 Assay for Cell Cycle Arrest (AID 2282905).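 Note: cell cycle arrest scored as ratio of 2N to 4N nuclear DNA content.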 To be noted: imaging, actives raise or lower the signal. The method in brief:
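HepG2 cells were exposed to compounds at 0.39–200 uM (ten concentrations, duplicate) in 0.5% v/v DMSO for 24 hr. After formaldehyde fixation and Triton permeabilization, Hoechst 33342-stained nuclei were imaged at 20x; DNA content was quantified, with bidirectional fitting against DMSO.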

The nature of assay [2]: APR_HepG2_StressKinase_1hr: Apredica 1-hour HepG2 Assay for Stress Kinase (AID 2282906). The following applies: HepG2 stress kinase (phospho-c-Jun) imaging, actives raise or lower the signal. The gist of the method: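 HepG2 cells dosed 0.39-200 uM (0.5% DMSO) for 1 h, then formaldehyde-fixed. Stress kinase read by phospho-c-Jun immunofluorescence using high-content imaging; bidirectional fit vs DMSO.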

The nature of assay [3]: APR_HepG2_NuclearSize_24hr: Apredica 24-hour HepG2 Assay for Nuclear Size (AID 2282907). The following applies: high-content imaging, actives raise or lower the signal. The method in brief:
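HepG2 human liver cells were exposed for 24 hr to compounds at 0.39–200 uM (ten concentrations, duplicate) in 0.5% v/v DMSO. They were then formaldehyde-fixed, Triton-permeabilized and Hoechst 33342-stained, and nuclear diameter was imaged at 20x. Bidirectional fits were made against DMSO.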

A short description of assay [4]: APR_HepG2_CellLoss_24hr: Apredica 24-hour HepG2 Assay for Cell Loss (AID 2282908).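 For AC50: fit in both directions so a hit may be cell loss or gain.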 The following applies: high-content imaging. The method in brief:
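Compounds were tested at 0.39–200 uM in duplicate with 0.5% v/v DMSO final. Cells were then fixed in 3.7% formaldehyde, Hoechst 33342 nuclei were imaged at 20x by HCS, and cell number was fitted bidirectionally against DMSO.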

Assay [5] can be described thus: APR_HepG2_MicrotubuleCSK_24hr: Apredica 24-hour HepG2 Assay for Microtubule CSK Stabilty (AID 2282909). The following applies: HepG2 microtubule cytoskeleton imaging, actives raise or lower the signal. The method in brief:
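HepG2 cells exposed 24 h to compounds at 0.39–200 uM (duplicate, 0.5% v/v DMSO final), then fixed, permeabilized and immunostained for alpha-tubulin with Hoechst 33342. Cytoskeleton imaged at 20x; bidirectional fit versus DMSO baseline.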

A short description of assay [6]: APR_HepG2_MitoticArrest_24hr: Apredica 24-hour HepG2 Assay for Mitotic Arrest (AID 2282910). To be noted: high-content imaging, actives raise or lower the signal. The gist of the method:
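HepG2 human liver cells were exposed to compounds at 0.39–200 uM (10 concentrations, duplicate) in 0.5% v/v DMSO for 24 hr, then fixed and immunostained for phospho-histone H3 with Hoechst 33342. Mitotic arrest came from HCS fluorescent imaging, fitted bidirectionally against DMSO.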

Assay [7] in a line: APR_HepG2_MitoMembPot_24hr: Apredica 24-hour HepG2 Assay for Mitochondrial Membrane Potential (AID 2282911). To be noted: imaging, actives raise or lower the signal. The method in brief: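 HepG2 cells exposed 24 h to 0.39–200 uM compounds in duplicate, 0.5% v/v DMSO final. MitoTracker Red CMXRos 250 nM loaded 30 min before formaldehyde fixation; high-content imaging at 20x, bidirectional fit versus DMSO.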

Assay [8] is described as follows: APR_HepG2_MitoMass_24hr: Apredica 24-hour HepG2 Assay for Mitochondrial Mass (AID 2282912). The following applies: high-content imaging, actives raise or lower the signal. The method in brief: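 Human HepG2 liver cells were exposed for 24 hr to compounds at 0.39–200 uM (duplicates, 0.5% v/v DMSO final). They were stained live with 250 nM MitoTracker Red CMXRos for 30 min, fixed in 3.7% formaldehyde, and imaged by HCS fluorescence; signals were fitted bidirectionally against DMSO.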

A short description of assay [9]: APR_HepG2_CellCycleArrest_72hr: Apredica 72-hour HepG2 Assay for Cell Cycle Arrest (AID 2282914). The following applies: high-content imaging, actives raise or lower the signal. The method in brief: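 HepG2 cells exposed 72 h in duplicate to 0.39–200 uM compound, 0.5% DMSO final. Formaldehyde-fixed, Hoechst 33342-stained nuclei imaged at 20x, six fields per well; DNA content per valid cell quantified by cell-cycle image analysis, bidirectional fit versus DMSO.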

Assay [10] in a line: APR_HepG2_p53Act_24hr: Apredica 24-hour HepG2 Assay for p53 Activation (AID 2282913).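 Note: p53 protein immunofluorescence averaged per cell in HepG2 with Hoechst nuclei.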 To be noted: high-content imaging, actives raise or lower the signal. The gist of the method: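 HepG2 cells exposed 24 h to compounds at 0.39–200 uM in duplicate, 0.5% v/v DMSO final; fixed, permeabilized, stained with anti-p53 antibody and Hoechst 33342; fluorescence imaging; bidirectional curve fit versus DMSO.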

`O=C(NC(=O)c1c(F)cccc1F)Nc1ccc(OC(F)(F)C(F)OC(F)(F)F)c(Cl)c1` (configuration not stated): the result in assay [1], in assay [2], in assay [3], in assay [4], in [5] and in assay [6] was inactive. The call in assay [7], in assay [8] and in [9] was inactive.

For the molecule `COP(=O)(OC)OC=C(Cl)Cl`, the figures for the AC50 in [1] and in [4] were 99.1 µM (active) and 58.9 µM (active), respectively. Further, the result in [2], in assay [3], in assay [5], in [6], in [7] and in [8] was inactive. Further, in assay [9], the result was inactive.

On to `ClC1C(Cl)C(Cl)C(Cl)C(Cl)C1Cl` (configuration not stated), for which the result in assay [1], in assay [2], in [3], in assay [4], in assay [5] and in [6] was inactive. Further, the call in assay [7], in assay [8], in [10] and in assay [9] was inactive. Besides, the half-maximal activity concentration (AC50) in assay [9] is 141 µM (active).

As to `OCCOc1ccccc1`, the molecule was classed as inactive in assay [1], in assay [2], in assay [3], in assay [4], in [5] and in [6]. Moreover, the result in assay [7], in assay [8], in assay [10] and in assay [9] was inactive.

In the case of `CC(C)OC(=O)Nc1cccc(Cl)c1`, the molecule was called inactive in assay [1], in assay [2], in assay [3], in assay [4], in assay [5] and in assay [6]. The call in [7], in assay [8], in [10] and in assay [9] was inactive.

Consider `CCN(CC)C(=O)SCc1ccc(Cl)cc1`, for which the call in assay [1], in assay [2], in assay [3], in [4], in assay [5] and in assay [6] was inactive. Besides, the molecule was called inactive in assay [8], in assay [10] and in assay [9]. Also, the half-maximal activity concentration (AC50) in [7] was 22.8 µM (active).

`O=[N+]([O-])c1c(Cl)c(Cl)c(Cl)c(Cl)c1Cl`: the result in assay [1], in assay [2], in assay [3], in [4], in assay [5] and in assay [6] was inactive. For the same molecule, the molecule was called inactive in assay [7], in assay [8] and in [10]. Besides, in assay [9], the AC50 was 81.9 µM (active).

On to `COC(=O)c1ccccc1S(=O)(=O)NC(=O)N(C)c1nc(C)nc(OC)n1`, for which the call in assay [1], in [2], in assay [3], in assay [4], in [5] and in assay [6] was inactive. The outcome in assay [7], in assay [8], in [10] and in assay [9] was inactive.

For `Cc1[nH]c(=O)n(C(C)(C)C)c(=O)c1Cl`, the outcome in assay [1], in assay [2], in assay [3], in assay [4], in [5] and in assay [6] was inactive. Further, the result in assay [7], in assay [8] and in [9] was inactive.

In the case of `CCOCN(C(=O)CCl)c1c(C)cccc1CC`, the AC50 was 30.6 µM (active) in [1]; 33.4 µM (active) in assay [3]; 30.5 µM (active) in assay [4]; 99.6 µM (active) in assay [5]; 17.9 µM (active) in [6]; 50.7 µM (active) in assay [7]. The half-maximal activity concentration (AC50) in assay [8] is 65.1 µM (active); in assay [10], 31.9 µM (active); in [9] it was 29.4 µM (active). Moreover, the molecule was called inactive in assay [2].

`CNC(=O)Oc1cccc(N=CN(C)C)c1`: the outcome in assay [1], in [2], in assay [3], in assay [5], in assay [6] and in assay [7] was inactive. For the same molecule, the outcome in assay [8] and in assay [10] was inactive. For the same molecule, the concentration at half-maximal activity (AC50) is 78.6 µM (active) in assay [4] and 64.1 µM (active) in assay [9].

On to `CNC(=O)/C=C(\C)OP(=O)(OC)OC`, for which the molecule was called inactive in [1], in [2], in [3], in assay [4], in assay [5] and in assay [6]. For the same molecule, the call in assay [7], in assay [8] and in assay [9] was inactive.

For `O=C(O)CCCOc1ccc(Cl)cc1Cl`, the result in [1], in assay [2], in assay [3], in assay [4], in assay [5] and in assay [6] was inactive. Also, the call in assay [7], in assay [8], in [10] and in assay [9] was inactive.

Regarding `Cc1cc(C)nc(NC(=O)NS(=O)(=O)c2ccccc2C(=O)OC2COC2)n1`, the call in [1], in assay [2], in assay [3], in assay [4], in assay [5] and in assay [6] was inactive. The call in [7], in [8], in assay [10] and in assay [9] was inactive.

For orientation: AC50 means the concentration giving half of the maximal activity seen.
